Reference: PMC11062922 (Nature Chemical Biology, 2023)
Like-named read-outs stand apart in the source and are kept apart here.

Key:
Parameters in all cases: species or system human, MV4-11 + K-562 + COLO205 + SK-N-BE2 + OVCAR-8
AKT1 = conditions: read-out: apparent Kd; compound concentrations: 100 nM and 1000 nM (sheet 'Samples'), CATDS: 0.20624871442291401; n = 1
CSNK1D = conditions: read-out: apparent Kd, compound concentrations: 100 nM and 1000 nM (sheet 'Samples'), n = 1
CSNK1E = conditions: read-out: apparent Kd, compound concentrations: 100 nM and 1000 nM (sheet 'Samples'), n = 1
GSK3A = conditions: read-out: apparent Kd; compound concentrations: 100 nM and 1000 nM (sheet 'Samples'), CATDS: 0.23143029559655601; n = 1
RIOK2 = conditions: read-out: apparent Kd; compound concentrations: 100 nM and 1000 nM (sheet 'Samples'), CATDS: 0.18913150983507701; n = 1
AKT2 = conditions: read-out: apparent Kd, compound concentrations: 100 nM and 1000 nM (sheet 'Samples'), n = 1
CDC42 = conditions: read-out: apparent Kd; compound concentrations: 100 nM and 1000 nM (sheet 'Samples'), CATDS: 0.22290293584535001; n = 1
DCTPP1 = conditions: read-out: apparent Kd; compound concentrations: 100 nM and 1000 nM (sheet 'Samples'), CATDS: 0.21946869965493901; n = 1
DJA1 = tested on: T1, DJA1; conditions: read-out: apparent Kd; compound concentrations: 100 nM and 1000 nM (sheet 'Samples'), CATDS: 0.217792726025238; n = 1
T1 construct: gene DNAJA1

IRAK4 = conditions: read-out: apparent Kd; compound concentrations: 100 nM and 1000 nM (sheet 'Samples'), CATDS: 0.188463756574588; n = 1
ADRBK1 = conditions: read-out: apparent Kd, compound concentrations: 100 nM and 1000 nM (sheet 'Samples'), n = 1
CSNK1G1 = conditions: read-out: apparent Kd; compound concentrations: 100 nM and 1000 nM (sheet 'Samples'), CATDS: 0.16245140586904; n = 1
NQO2 = conditions: read-out: apparent Kd, compound concentrations: 100 nM and 1000 nM (sheet 'Samples'), n = 1
PDXK = conditions: read-out: apparent Kd; compound concentrations: 100 nM and 1000 nM (sheet 'Samples'), CATDS: 0.18883200846926201; n = 1
TP53RK = conditions: read-out: apparent Kd; compound concentrations: 100 nM and 1000 nM (sheet 'Samples'), CATDS: 0.1506883600127; n = 1
VDAC3 = conditions: read-out: apparent Kd; compound concentrations: 100 nM and 1000 nM (sheet 'Samples'), CATDS: 0.190251033630114; n = 1
ERBB3 = conditions: read-out: apparent Kd; compound concentrations: 100 nM and 1000 nM (sheet 'Samples'), CATDS: 0.13947545743424; n = 1
MAP2K1 = conditions: read-out: apparent Kd; compound concentrations: 100 nM and 1000 nM (sheet 'Samples'), CATDS: 0.50931897145829497; n = 1
MAP2K2 = conditions: read-out: apparent Kd; compound concentrations: 100 nM and 1000 nM (sheet 'Samples'), CATDS: 0.45776902126379299; n = 1
AGK = conditions: read-out: apparent Kd, n = 1
JAK2 = conditions: read-out: apparent Kd; compound concentrations: 100 nM and 1000 nM (sheet 'Samples'), CATDS: 0.169567440751725; n = 1
MAPK14 = conditions: read-out: apparent Kd; compound concentrations: 100 nM and 1000 nM (sheet 'Samples'), CATDS: 0.109512285169825; n = 1
MAPK9 = conditions: read-out: apparent Kd; compound concentrations: 100 nM and 1000 nM (sheet 'Samples'), CATDS: 8.7291809991309394E-2; n = 1
MAPKAPK2 = conditions: read-out: apparent Kd; compound concentrations: 100 nM and 1000 nM (sheet 'Samples'), CATDS: 8.8585007822458595E-2; n = 1
PKN3 = conditions: read-out: apparent Kd; compound concentrations: 100 nM and 1000 nM (sheet 'Samples'), CATDS: 8.9898852115076394E-2; n = 1
PRKD2 = conditions: read-out: apparent Kd; compound concentrations: 100 nM and 1000 nM (sheet 'Samples'), CATDS: 9.5055877721236803E-2; n = 1
PRKD3 = conditions: read-out: apparent Kd; compound concentrations: 100 nM and 1000 nM (sheet 'Samples'), CATDS: 9.9429548898697998E-2; n = 1
CDKL5 = conditions: read-out: apparent Kd; compound concentrations:100 nM and 1000 nM (sheet 'Samples'); n = 1
CLK1 = conditions: read-out: apparent Kd; compound concentrations:100 nM and 1000 nM (sheet 'Samples'); n = 1
CLK2 = conditions: read-out: apparent Kd; compound concentrations:100 nM and 1000 nM (sheet 'Samples'); n = 1
CLK4 = conditions: read-out: apparent Kd; compound concentrations:100 nM and 1000 nM (sheet 'Samples'); n = 1
CDK6 = conditions: read-out: apparent Kd; compound concentrations: 100 nM and 1000 nM (sheet 'Samples'), CATDS: 0.161106478670141; n = 1
MAP3K6 = conditions: read-out: apparent Kd; compound concentrations: 100 nM and 1000 nM (sheet 'Samples'), CATDS: 0.18139897534285501; n = 1
PIK3CA = conditions: read-out: apparent Kd; compound concentrations: 100 nM and 1000 nM (sheet 'Samples'), CATDS: 0.92567597438095595; n = 1
TESK1 = conditions: read-out: apparent Kd; compound concentrations: 100 nM and 1000 nM (sheet 'Samples'), CATDS: 0.16638994062749099; n = 1

Q: Clc1ccc(CNc2nccc(-c3cnn4ncccc34)n2)cc1 [GW781673X] was tested. Which potency estimated from few doses (AKT1) did it give?
A: Its potency estimated from few doses is 1400 nM.

Q: And the potency estimated from few doses (CSNK1D; CATDS: 0.21502598337996101)?
A: The potency estimated from few doses was 1290 nM.

Q: And the potency estimated from few doses (CSNK1E; CATDS: 0.16970430448232399)?
A: Its potency estimated from few doses is 2140 nM.

Q: And the potency estimated from few doses (GSK3A)?
A: Its potency estimated from few doses is 1130 nM.

Q: And the potency estimated from few doses (RIOK2)?
A: The potency estimated from few doses was 1670 nM.

Q: For O=C1N=C(N[C@H](CO)Cc2ccccc2)S/C1=C\c1ccc2ncccc2c1 [RO4503319-000], which potency estimated from few doses (AKT2; CATDS: 0.16502460627676999) is on record?
A: Its potency estimated from few doses is 2470 nM.

Q: And the potency estimated from few doses (CDC42)?
A: The potency estimated from few doses was 1290 nM.

Q: What about the potency estimated from few doses (DCTPP1) of the same compound?
A: The potency estimated from few doses was 1330 nM.

Q: What about the potency estimated from few doses (DJA1) of the same compound?
A: Its potency estimated from few doses is 1350 nM.

Q: And the potency estimated from few doses (IRAK4)?
A: The potency estimated from few doses was 1810 nM.

Q: Which results are given for CCn1cnc2c(N)ncnc21 [GW345098X]?
A: potency estimated from few doses (ADRBK1; CATDS: 0.15222698888400599): 2400 nM; potency estimated from few doses (CSNK1G1): 2080 nM; potency estimated from few doses (NQO2; CATDS: 0.164283529908442): 2040 nM; potency estimated from few doses (PDXK): 1560 nM; potency estimated from few doses (TP53RK): 2450 nM; potency estimated from few doses (VDAC3): 1540 nM

Q: With Cn1c(=O)c(F)c(Nc2ccc(I)cc2F)c2c(=O)n(OC[C@H](O)CO)cnc21 [TPKI-16] as the compound, how does the potency estimated from few doses (ADRBK1; CATDS: 0.13244009116627101) read?
A: Its potency estimated from few doses is 1780 nM.

Q: And the potency estimated from few doses (ERBB3)?
A: The potency estimated from few doses was 1370 nM.

Q: What about the potency estimated from few doses (MAP2K1) of the same compound?
A: Its potency estimated from few doses is 12.2 nM.

Q: And the potency estimated from few doses (MAP2K2)?
A: Its potency estimated from few doses is 15 nM.

Q: What about the potency estimated from few doses (NQO2; CATDS: 0.16308472458482501) of the same compound?
A: The potency estimated from few doses was 677 nM.

Q: How did the potency estimated from few doses (AGK; compound concentrations: 100 nM and 1000 nM (sheet 'Samples'), CATDS: 7.7586701088880605E-2) turn out when OCCn1c(-c2ccncc2)c(-c2ccc(F)cc2)c2ncccc21 [RO1155798-000] was run?
A: The potency estimated from few doses was 2000 nM.

Q: What about the potency estimated from few doses (CSNK1D; CATDS: 0.14002934621816099) of the same compound?
A: The potency estimated from few doses was 582 nM.

Q: And the potency estimated from few doses (CSNK1E; CATDS: 9.5278515441506895E-2)?
A: The potency estimated from few doses was 1190 nM.

Q: What about the potency estimated from few doses (JAK2) of the same compound?
A: The potency estimated from few doses was 432 nM.

Q: And the potency estimated from few doses (MAPK14)?
A: The potency estimated from few doses was 897 nM.

Q: And the potency estimated from few doses (MAPK9)?
A: The potency estimated from few doses was 1460 nM.

Q: What about the potency estimated from few doses (MAPKAPK2) of the same compound?
A: Its potency estimated from few doses is 1410 nM.

Q: What about the potency estimated from few doses (PKN3) of the same compound?
A: The potency estimated from few doses was 1360 nM.

Q: And the potency estimated from few doses (PRKD2)?
A: Its potency estimated from few doses is 1200 nM.

Q: And the potency estimated from few doses (PRKD3)?
A: Its potency estimated from few doses is 1090 nM.

Q: Which potency estimated from few doses (AGK; compound concentrations:100 nM and 1000 nM (sheet 'Samples')) does the source give for COc1ccc2c(-c3ccnc(Nc4cccc(OC(F)(F)F)c4)n3)cnn2n1 [GW810372X] here?
A: The potency estimated from few doses was 2270 nM.

Q: And the potency estimated from few doses (CDKL5)?
A: The potency estimated from few doses was 1850 nM.

Q: And the potency estimated from few doses (CLK1)?
A: The potency estimated from few doses was 82.4 nM.

Q: What about the potency estimated from few doses (CLK2) of the same compound?
A: The potency estimated from few doses was 20.2 nM.

Q: What about the potency estimated from few doses (CLK4) of the same compound?
A: The potency estimated from few doses was 120 nM.

Q: What does the source list for CC(C)(C)c1ccc(C(=O)Nc2cn3cc(-c4cccnc4)ccc3n2)cc1 [TPKI-58]?
A: potency estimated from few doses (AKT2; CATDS: 0.161552341020717): 1950 nM; potency estimated from few doses (CDK6): 1970 nM; potency estimated from few doses (MAP3K6): 1390 nM; potency estimated from few doses (PIK3CA): 17.7 nM; potency estimated from few doses (TESK1): 1790 nM
